Consider 7 molecules from PubChem BioAssay (NCATS).

Where “and” joins values, the source holds several entries; their conditions need not be identical. Equal entries are not always repeated. Records with an inconclusive call do not appear. A structure can be active in one record and inactive in another. Calls of active or inactive are those of the source. Unless noted, calls follow the shape of the dose curve; as a rule, active = well fitted curve in either direction with a large enough effect (not every such curve was filed as active); inconclusive = small, poorly fitted or top-dose-only effect, or another doubt; inactive = flat fitted curve, though single readings scatter.

Assay [1] is described as follows: AP1 Signaling Pathway (AID 357).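 Also: ME-180 reporter cells stimulated with EGF at its EC50 level; % is scaled to controls: 0 for no effect and ±100 for the full control effect.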 To be noted: ME-180 AP-1-bla reporter, EGF-induced, beta-lactamase ratio, 5 h. An outline of the steps:
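Cells are seeded overnight, exposed to compound titrations and an EC50 level of EGF for 5 hours at 37 °C, then loaded with CCF4 dye for 2.5 hours. Beta-lactamase activity under the AP-1 element is read as a blue/green ratio.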

Assay [2] can be described thus: NFAT Signaling Pathway (AID 444).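 Also: carbachol stimulus at about its EC50 of 1 µM final; % is scaled to controls: 0 for no effect and ±100 for the full control effect.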 To be noted: Jurkat NFAT-bla M1, carbachol, beta-lactamase ratio, 5 h. The essentials:
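Jurkat cells carrying an NFAT-driven β-lactamase reporter and co-transfected muscarinic M1 receptor were treated with compound plus carbachol (1 uM final, an EC50 level) for 5 h at 37 °C. CCF4 loading followed for 1 h at RT; 460/530 nm ratio gave %activity.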

Assay [3] in a line: Stat Signaling Pathway (AID 446).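 Also: ME-180 cervical cancer cells given 40 pM IL-6 alongside compound; SIE-controlled beta-lactamase reporter measured as 460/530 nm FRET emission ratio; % is scaled to controls: 0 for no effect and ±100 for the full control effect.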 To be noted: ME-180 SIE beta-lactamase reporter, IL-6 stimulated, 5 h. The essentials: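 Emission at 460 and 530 nm (excitation 405 nm) reports SIE-controlled beta-lactamase in ME-180 cells. Cells received compound with 40 pM IL-6 for 5 hrs at 37 C; data scaled between 300 pM IL-6 and 125 nM JAK-inhibitor controls.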
Assay [4] has as its target Glucocorticoid receptor (Homo sapiens) (UniProt P04150). Description: GR-GFP Redistribution (AID 450;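 active = compounds whose dose series gives a full or clear partial fitted curve of increased nuclear translocation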; also: potency is read from the fitted curve at half-maximal effect). To be noted: U2OS GR-GFP nuclear translocation, laser cytometry, 2 h.
For assay [5] the target is unchanged. The assay is described as follows: GR-EFC Redistribution (AID 451; calls by dose curve; also: potency is read from the fitted curve at half-maximal effect). To be noted: CHO-K1 GR-EFC translocation, beta-gal luminescence, 2 h. The essentials: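 CHO-K1 cells stably expressing nuclear-localized β-gal enzyme acceptor and GR fused C-terminally to the enzyme donor fragment; ligand-driven nuclear translocation restores β-gal by complementation. Compounds titrated up to 46 uM final, 2 h at 37 °C; luminescence read.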

Assay [6] has as its target Mitogen-activated protein kinase 10 (Mus musculus) (UniProt Q61831). The assay is described as follows: JNK3 AlphaScreen Assay (AID 530).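 Also: kinase came from lysate of stimulated human HepG2 cells; signal reports phosphorylation of biotinylated GST-cJun 1-79 at Ser73 with 10 µM ATP; % is scaled to controls: 0 for no effect and ±100 for the full control effect.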 The essentials:
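Biotinylated GST-cJun(1-79) served as substrate for JNK3 in HepG2 lysates stimulated with IL-1beta and TNF-alpha. ATP was 10 uM final, pH 7.6. Ser73 phosphorylation was quantified by AlphaScreen (680 nm excitation).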

Assay [7] has as its target 3',5'-cyclic-AMP phosphodiesterase 4B (Homo sapiens) (UniProt Q07343). The assay is described as follows: qHTS Assay for Inhibitors of PDE-IV (AID 607; active = well fitted activation curve with a large enough effect in the main read-out, with a control signal flat, not every such curve was filed as active; also: potency is read from the fitted curve at half-maximal effect). An outline of the steps:
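The readout is membrane depolarisation from a cAMP-sensing CNG channel, detected with a potential dye at ex 535/em 590. Cells were HEK293-derived (endogenous PDE-IV) at 1000 cells/well, titrated up to 22.9 uM final.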

Assay [8] can be described thus: qHTS Assay for Identification of Small Molecule Agonists for Hypoxia Response Element Signaling Pathway (AID 914; active = well fitted activation curve with a large enough effect in the signal ratio, with a control signal flat, not every such curve was filed as active; the % refers to the signal ratio; also: % of control where 0% means no effect). The note with it: ME-180 (cervical carcinoma) HRE-bla reporter, beta-lactamase ratio, CoCl2, 17 h; activation: stronger effect = higher value. The essentials: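 HRE-bla ME-180 assay for agonist-like enhancement of an EC50 CoCl2 stimulus: 17 h at 37 degrees Celsius, CCF4 for 2.5 h, ratiometric 460/530 nm signal converted to %Activity and fitted to AC50.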

For assay [9], the target named is Cytochrome P450 1A2 (Homo sapiens) (UniProt P05177). The assay is described as follows: p450-cyp1a2 (AID 410; calls by dose curve; also: potency is read from the fitted curve at half-maximal effect;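 as to activity change, negative = inhibition: -100% = full effect of reference inhibitor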). The essentials: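 Read-out is luminescence from luciferin produced by CYP1A2 demethylation of Luciferin-ME (100uM, at Km). Detection reagent stopped the 60 min NADPH-dependent reaction; signals were normalized to 57 uM furafylline.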
The target in assay [10] is Guanine nucleotide-binding protein G(i) subunit alpha-1 (Homo sapiens) (UniProt P63096). Description: qHTS Assay for Inhibitors of RGS12 GoLoco Motif Activity (Green Fluorophore) (AID 879; active = well fitted curve in the direction sought with a large enough effect; an effect the other way counts as inactive or inconclusive;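 also: 0% = labeled peptide with Gαi1 and full inhibition = labeled peptide alone without protein; negative values mean loss of peptide binding seen as reduced polarization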). An outline of the steps: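 A drop in FITC polarization marked displacement of the FITC-tagged RGS12 GoLoco peptide (10 nM) from Gαi1 (50 nM). Compounds were incubated 10 min at room temperature in Tris pH 7.5 buffer containing 150 mM NaCl, 0.1 mM GDP and 0.05% NP40; unlabeled peptide titration served as control.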

Assay [11] has as its target Cytochrome P450 3A4 (Homo sapiens) (UniProt P08684). Description: qHTS Assay for Activators of Cytochrome P450 3A4 (AID 885; active = well fitted curve in the direction sought with a large enough effect; an effect the other way counts as inactive or inconclusive; also: nearly all actives have a fitted effect of over 65% in size). An outline of the steps: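 Activators are scored by enhanced luminescence from CYP3A4 conversion of luciferin-PPXE (25uM, equal to KM) to luciferin, after 60 min at RT with an NADPH-regenerating system.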
Assay [12] has as its target Cytochrome P450 2D6 (Homo sapiens) (UniProt P10635). The assay is described as follows: qHTS Assay for Inhibitors and Substrates of Cytochrome P450 2D6 (AID 891; active = well fitted curve in the direction sought with a large enough effect; an effect the other way counts as inactive or inconclusive; also: potency is read from the fitted curve at half-maximal effect; nearly all actives have a fitted effect of over 60% in size). An outline of the steps:
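Luminescent read-out of luciferin formed by 5 nM human CYP2D6 demethylating 30 uM Luciferin-ME EGE (Km level) over 60 min at room temperature after NADPH regeneration addition. Data normalized to full inhibition by 1.43 uM quinidine.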

In assay [13] the target is Pyruvate kinase PKM (Homo sapiens) (UniProt P14618). Description: qHTS Assay for Activators of Human Muscle Pyruvate Kinase (AID 954; active = well fitted curve in the direction sought with a large enough effect, not every such curve was filed as active;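 also: 0% = uninhibited enzyme and -100% = no enzyme or full thiadiazolimine inhibition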). The essentials:
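PKM2, human, >95% pure, 0.1 nM; PEP 0.5 mM (Km), ADP 0.1 mM; 50 mM imidazole pH 7.2, 50 mM KCl, 0.01% Tween 20, 0.05% BSA; 1 h RT; luciferase luminescence readout.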

In assay [14] the target is Alpha-galactosidase A (Homo sapiens) (UniProt P06280). Description: Counterscreen for Glucocerebrosidase Inhibitors: qHTS Assay for Human alpha-Galactosidase at pH 4.5 (AID 992; active = well fitted curve in the direction sought with a large enough effect; an effect the other way counts as inactive or inconclusive; also: 0% is about no effect). The essentials:
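Fluorogenic 4-MU alpha-D-galactoside (80 uM) hydrolysis, 2 nM enzyme, pH 4.5 citrate buffer + 0.005% Tween-20; 20 min RT; NaOH/glycine pH 10 stop; Ex365/Em440. Compounds titrated 0.7 nM–77 uM; Hill-equation AC50.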

In assay [15] the target is alpha-glucosidase (Oryza sativa, rice) (UniProt Q653V4). Description: Counterscreen for Glucocerebrosidase Inhibitors: qHTS Assay for Rice alpha-Glucosidase at pH 5.0 (AID 997; active = well fitted curve in the direction sought with a large enough effect; an effect the other way counts as inactive or inconclusive;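 also: 0% = full activity with enzyme and -100% = basal without enzyme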). The essentials: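 Endpoint fluorogenic assay at pH 5.0: compounds (0.7 nM to 77 uM) titrated against 4 nM rice enzyme and 400 uM 4-MU-alpha-glucoside for 20 min at room temperature; NaOH/glycine stop, read ex 365/em 440 nm, Hill-fitted AC50.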

Assay [16] addresses Lysosomal acid glucosylceramidase (Homo sapiens) (UniProt P04062). Description: Glucocerebrosidase-p2 (AID 348; in the data active = potency below about 10 µM; also: potency is read from the fitted curve at half-maximal effect). The note with it: purified GBA, blue fluorogenic substrate, 40 min. The essentials:
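Normal human glucocerebrosidase (0.2 nM) with blue fluorogenic substrate (80 uM final) in citrate/phosphate pH 5.9 with 10mM sodium taurocholate, 0.01% tween-20; 40 min RT, NaOH/glycine stop; fluorescence Ex 365/Em 440; AC50 from a titration from 0.6 nM upwards.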

Where [17] appears, read: at 7.69 µM (top of the series) unless noted.

Chain of Cytochrome P450 1A2 (Homo sapiens) (P05177 whole entry, looked up): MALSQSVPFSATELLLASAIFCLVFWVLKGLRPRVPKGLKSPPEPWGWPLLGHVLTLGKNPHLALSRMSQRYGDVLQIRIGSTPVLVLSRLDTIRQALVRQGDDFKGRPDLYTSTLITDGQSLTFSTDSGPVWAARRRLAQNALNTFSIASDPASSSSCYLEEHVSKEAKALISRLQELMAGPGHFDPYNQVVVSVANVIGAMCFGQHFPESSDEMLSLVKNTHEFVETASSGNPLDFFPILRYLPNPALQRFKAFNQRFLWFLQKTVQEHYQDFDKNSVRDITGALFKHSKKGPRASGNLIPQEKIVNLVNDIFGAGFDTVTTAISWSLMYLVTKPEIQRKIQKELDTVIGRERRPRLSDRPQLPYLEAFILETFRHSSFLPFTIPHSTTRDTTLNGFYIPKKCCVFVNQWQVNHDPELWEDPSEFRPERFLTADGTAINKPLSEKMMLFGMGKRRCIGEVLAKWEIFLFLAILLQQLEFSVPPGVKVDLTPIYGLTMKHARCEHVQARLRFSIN
Chain of 3',5'-cyclic-AMP phosphodiesterase 4B (Homo sapiens) (Q07343 whole entry, looked up): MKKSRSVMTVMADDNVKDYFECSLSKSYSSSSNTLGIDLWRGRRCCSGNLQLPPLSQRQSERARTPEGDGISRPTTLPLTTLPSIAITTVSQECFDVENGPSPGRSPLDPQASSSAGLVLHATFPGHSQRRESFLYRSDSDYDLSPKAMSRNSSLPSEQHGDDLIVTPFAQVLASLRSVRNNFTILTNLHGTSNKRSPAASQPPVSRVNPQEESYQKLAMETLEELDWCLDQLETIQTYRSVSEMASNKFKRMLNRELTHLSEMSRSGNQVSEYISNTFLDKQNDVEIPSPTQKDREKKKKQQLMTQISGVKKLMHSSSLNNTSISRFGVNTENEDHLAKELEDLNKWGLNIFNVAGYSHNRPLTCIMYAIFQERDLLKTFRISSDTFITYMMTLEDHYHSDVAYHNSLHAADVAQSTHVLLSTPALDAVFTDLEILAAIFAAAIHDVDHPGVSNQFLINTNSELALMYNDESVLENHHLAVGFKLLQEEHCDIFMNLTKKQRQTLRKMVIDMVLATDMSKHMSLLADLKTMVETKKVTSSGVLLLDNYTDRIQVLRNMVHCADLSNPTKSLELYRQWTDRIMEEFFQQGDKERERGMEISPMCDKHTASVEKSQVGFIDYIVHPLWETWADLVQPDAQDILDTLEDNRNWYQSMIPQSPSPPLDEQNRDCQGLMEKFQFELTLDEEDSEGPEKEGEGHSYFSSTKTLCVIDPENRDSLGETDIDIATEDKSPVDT
Chain of Glucocorticoid receptor (Homo sapiens) (P04150 whole entry, looked up, the tested form may be a part): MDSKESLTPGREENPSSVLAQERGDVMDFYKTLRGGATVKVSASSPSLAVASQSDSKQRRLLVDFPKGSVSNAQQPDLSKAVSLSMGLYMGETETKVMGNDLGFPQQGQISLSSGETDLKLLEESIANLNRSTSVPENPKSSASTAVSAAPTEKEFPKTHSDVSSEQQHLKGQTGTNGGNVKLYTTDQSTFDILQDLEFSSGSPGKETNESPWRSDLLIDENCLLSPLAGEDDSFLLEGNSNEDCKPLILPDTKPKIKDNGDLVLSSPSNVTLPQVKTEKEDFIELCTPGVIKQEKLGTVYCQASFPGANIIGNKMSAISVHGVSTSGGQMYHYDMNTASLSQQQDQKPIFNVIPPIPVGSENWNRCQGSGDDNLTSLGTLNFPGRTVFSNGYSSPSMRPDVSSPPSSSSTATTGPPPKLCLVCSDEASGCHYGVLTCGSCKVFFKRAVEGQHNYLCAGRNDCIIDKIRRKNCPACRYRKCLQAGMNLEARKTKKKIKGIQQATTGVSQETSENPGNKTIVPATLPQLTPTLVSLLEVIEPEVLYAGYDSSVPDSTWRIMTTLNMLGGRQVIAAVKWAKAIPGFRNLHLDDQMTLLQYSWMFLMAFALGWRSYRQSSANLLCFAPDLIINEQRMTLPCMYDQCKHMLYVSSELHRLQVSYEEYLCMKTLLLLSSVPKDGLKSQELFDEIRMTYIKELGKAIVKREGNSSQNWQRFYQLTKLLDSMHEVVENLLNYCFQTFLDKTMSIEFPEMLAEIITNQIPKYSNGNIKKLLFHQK
Chain of Guanine nucleotide-binding protein G(i) subunit alpha-1 (Homo sapiens) (P63096 whole entry, looked up): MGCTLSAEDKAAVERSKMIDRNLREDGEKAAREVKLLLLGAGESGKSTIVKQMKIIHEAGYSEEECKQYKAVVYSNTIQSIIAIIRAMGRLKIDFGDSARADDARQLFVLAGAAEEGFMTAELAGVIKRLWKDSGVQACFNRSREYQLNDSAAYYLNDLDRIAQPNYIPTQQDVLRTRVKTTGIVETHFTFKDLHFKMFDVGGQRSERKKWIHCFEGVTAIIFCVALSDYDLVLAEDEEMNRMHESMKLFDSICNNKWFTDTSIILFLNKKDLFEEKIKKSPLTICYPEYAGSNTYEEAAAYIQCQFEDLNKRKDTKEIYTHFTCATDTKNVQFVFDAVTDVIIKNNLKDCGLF
Chain of Pyruvate kinase PKM (Homo sapiens) (P14618 whole entry, looked up): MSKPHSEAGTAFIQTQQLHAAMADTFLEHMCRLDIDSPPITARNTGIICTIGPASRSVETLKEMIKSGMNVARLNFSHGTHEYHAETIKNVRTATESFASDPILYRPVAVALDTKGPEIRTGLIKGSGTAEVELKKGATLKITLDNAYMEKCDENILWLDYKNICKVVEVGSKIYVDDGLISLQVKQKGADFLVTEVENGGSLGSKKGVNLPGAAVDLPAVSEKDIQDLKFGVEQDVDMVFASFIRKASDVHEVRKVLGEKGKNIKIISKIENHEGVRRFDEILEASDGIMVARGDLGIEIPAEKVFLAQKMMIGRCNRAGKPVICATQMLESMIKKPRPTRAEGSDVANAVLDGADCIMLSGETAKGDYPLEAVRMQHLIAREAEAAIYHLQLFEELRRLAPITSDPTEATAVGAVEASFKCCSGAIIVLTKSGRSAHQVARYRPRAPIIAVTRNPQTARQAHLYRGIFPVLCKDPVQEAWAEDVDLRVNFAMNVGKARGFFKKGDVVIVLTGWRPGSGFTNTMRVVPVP
Chain of Alpha-galactosidase A (Homo sapiens) (P06280 whole entry, looked up): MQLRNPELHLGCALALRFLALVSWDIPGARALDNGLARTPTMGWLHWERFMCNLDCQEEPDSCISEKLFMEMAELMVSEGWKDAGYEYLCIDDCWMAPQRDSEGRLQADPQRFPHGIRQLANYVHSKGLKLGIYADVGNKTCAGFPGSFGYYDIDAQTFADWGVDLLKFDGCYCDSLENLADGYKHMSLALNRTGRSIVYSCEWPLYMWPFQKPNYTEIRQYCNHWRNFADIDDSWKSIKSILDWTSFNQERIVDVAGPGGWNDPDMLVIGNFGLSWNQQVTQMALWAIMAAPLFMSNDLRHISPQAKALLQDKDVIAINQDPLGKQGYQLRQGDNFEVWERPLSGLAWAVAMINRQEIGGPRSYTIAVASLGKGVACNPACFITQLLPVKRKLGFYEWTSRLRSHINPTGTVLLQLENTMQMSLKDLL
Chain of Cytochrome P450 3A4 (Homo sapiens) (P08684 whole entry, looked up): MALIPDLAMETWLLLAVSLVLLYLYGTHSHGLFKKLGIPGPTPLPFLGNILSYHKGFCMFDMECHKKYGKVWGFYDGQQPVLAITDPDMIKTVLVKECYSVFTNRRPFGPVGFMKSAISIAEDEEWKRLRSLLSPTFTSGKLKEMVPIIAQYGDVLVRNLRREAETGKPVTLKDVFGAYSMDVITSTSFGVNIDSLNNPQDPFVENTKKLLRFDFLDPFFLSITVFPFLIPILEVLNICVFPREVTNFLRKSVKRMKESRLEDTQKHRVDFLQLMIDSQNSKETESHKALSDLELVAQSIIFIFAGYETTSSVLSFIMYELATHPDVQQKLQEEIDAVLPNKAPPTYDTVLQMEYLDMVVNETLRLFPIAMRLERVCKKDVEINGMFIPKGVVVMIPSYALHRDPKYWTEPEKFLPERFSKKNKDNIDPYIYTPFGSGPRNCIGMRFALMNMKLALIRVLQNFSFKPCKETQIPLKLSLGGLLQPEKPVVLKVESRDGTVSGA
Chain of Cytochrome P450 2D6 (Homo sapiens) (P10635 whole entry, looked up): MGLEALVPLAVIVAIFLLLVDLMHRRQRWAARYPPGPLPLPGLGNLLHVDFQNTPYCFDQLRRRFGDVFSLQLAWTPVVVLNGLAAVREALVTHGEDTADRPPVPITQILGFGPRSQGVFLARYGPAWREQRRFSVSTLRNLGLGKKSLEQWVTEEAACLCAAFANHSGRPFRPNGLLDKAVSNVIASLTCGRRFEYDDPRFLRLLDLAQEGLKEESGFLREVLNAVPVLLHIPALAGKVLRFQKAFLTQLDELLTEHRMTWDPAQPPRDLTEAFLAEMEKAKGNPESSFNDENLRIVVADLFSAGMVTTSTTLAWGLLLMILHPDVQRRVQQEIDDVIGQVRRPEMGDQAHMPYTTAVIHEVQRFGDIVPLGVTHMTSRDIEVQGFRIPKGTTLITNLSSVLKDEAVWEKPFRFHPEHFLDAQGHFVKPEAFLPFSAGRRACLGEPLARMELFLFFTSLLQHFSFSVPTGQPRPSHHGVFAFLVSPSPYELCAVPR
Chain of Lysosomal acid glucosylceramidase (Homo sapiens) (P04062 whole entry, looked up): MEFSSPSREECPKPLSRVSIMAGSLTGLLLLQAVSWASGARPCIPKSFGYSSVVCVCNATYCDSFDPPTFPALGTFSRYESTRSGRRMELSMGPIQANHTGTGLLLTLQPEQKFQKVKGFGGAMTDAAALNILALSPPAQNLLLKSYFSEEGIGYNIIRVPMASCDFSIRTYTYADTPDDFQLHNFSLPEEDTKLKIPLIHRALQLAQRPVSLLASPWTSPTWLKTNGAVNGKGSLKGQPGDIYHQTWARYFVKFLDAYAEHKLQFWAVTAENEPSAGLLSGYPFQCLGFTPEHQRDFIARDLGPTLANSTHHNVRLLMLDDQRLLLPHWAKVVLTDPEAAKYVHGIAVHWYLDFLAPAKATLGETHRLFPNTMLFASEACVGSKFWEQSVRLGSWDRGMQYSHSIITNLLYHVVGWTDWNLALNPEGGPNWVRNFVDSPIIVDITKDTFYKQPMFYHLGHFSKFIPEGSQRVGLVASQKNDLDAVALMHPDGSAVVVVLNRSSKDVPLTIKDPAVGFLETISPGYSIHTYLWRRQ

Consider `CC(C)(C)c1ccc([C@@H](O)CCCN2CCC(C(O)(c3ccccc3)c3ccccc3)CC2)cc1`, for which the activity change, negative = inhibition is 2.82% (inactive) in [1] (at 17.2 µM (top of the series)), 6.21% (inactive) in [1] (at 38 µM (top of the series)), -18.2% (inactive) in assay [2] (at 17.2 µM (top of the series)) and -0.347% (inactive) in assay [2] (at 38 µM (top of the series)). Further, the values for the activity, negative = inhibition in assay [3] (at 17.2 µM (top of the series)) and in assay [3] (at 38 µM (top of the series)) were -5.86% (inactive) and 9.55% (inactive), respectively. Moreover, the Potency in [4] is > 46 µM (inactive) and > 20.6 µM (inactive); in assay [5] it was > 46 µM (inactive) and > 20.6 µM (inactive); in [7] it was 2 µM (active) and inactive. In addition, in assay [6], the Potency entry was “inactive”. In addition, the activation in assay [8] was 18.6% (inactive).

For the molecule `Oc1ccc([C@@H]2CNCCc3c2cc(O)c(O)c3Cl)cc1`, the activity change, negative = inhibition in [1] (setting [17]) was -5.37% [at 38 µM] (inactive); in assay [2] (setting [17]), 1.42% [at 38 µM] (inactive). The Potency entry in [9], in [6], in assay [7], in assay [11] and in assay [15] was “inactive” each time. The activity, negative = inhibition in assay [3] (setting [17]) was 18.7% [at 38 µM] (inactive). The figures for the Potency in assay [4], in assay [5] and in assay [12] were > 46 µM (inactive), > 46 µM (inactive) and 3.16 µM (active), respectively. The result in assay [10], in [13] and in assay [14] was inactive.

As for `O=C(O)c1cc(-c2ccc(-c3ccc(-c4cc(C(=O)O)c5cc(Cl)ccc5n4)cc3)cc2)nc2ccc(Cl)cc12`, the activity change, negative = inhibition in assay [1] (setting [17]) is -6.84% (inactive); in assay [9], -18.2% [at 2.29 µM] (inactive); in assay [2] (setting [17]), -22% (inactive). In assay [3] (setting [17]), the activity, negative = inhibition was -13.1% (inactive). The results for the Potency in assay [4] and in assay [5] were > 46 µM (inactive) and > 9.22 µM (inactive), respectively. Moreover, the Potency entry in assay [6] was “inactive”.

`CN(C)CCOC(=O)c1ccc(N)cc1`: the activity change, negative = inhibition in [1] (setting [17]) is 4.6% (inactive); in assay [2] (setting [17]), -0.262% (inactive). The Potency entry in assay [9], in assay [6] and in assay [7] was “inactive” each time. For the same molecule, in [3] (setting [17]), the activity, negative = inhibition is -3.48% (inactive). Further, the Potency in [4] is > 46 µM (inactive); in assay [5], > 9.22 µM (inactive).

`O=C1C=C(N2CCN(c3ccccn3)CC2)C(=O)c2c(O)ccc(O)c21`: the figures for the Potency in assay [16], in assay [4] and in [5] were > 11.4 µM (inactive), > 46 µM (inactive) and > 9.22 µM (inactive), respectively. Moreover, in [3] (setting [17]), the activity, negative = inhibition is -4.42% (inactive). The Potency entry in assay [7] was “inactive”.

On to `NNC(=O)CNc1cccc(Br)c1`, for which the results for the activity change, negative = inhibition in [1] (setting [17]) and in assay [2] (setting [17]) were -0.367% (inactive) and -6.61% (inactive), respectively. For the same molecule, the Potency is 0.501 µM (active) in [9], > 46 µM (inactive) in assay [4] and > 9.22 µM (inactive) in assay [5]. Besides, the activity, negative = inhibition in [3] (setting [17]) is -6.81% (inactive). Also, the Potency entry in assay [6] and in [7] was “inactive” throughout.

Consider `CN1[C@@H]2CC[C@H]1CC(OC(=O)[C@@H](CO)c1ccccc1)C2` (stereo partly drawn), for which the activity change, negative = inhibition is -0.827% (inactive) and 1.39% (inactive) in assay [1] (at 17.2 µM (top of the series)); 10.7% (inactive) and -6.14% (inactive) in assay [1] (at 38 µM (top of the series)); -38.1% [at 17.2 µM] (active) in [2] (setting [17]). Besides, the activity, negative = inhibition is 10.3% (inactive) and 3.29% (inactive) in [3] (at 17.2 µM (top of the series)); 27.8% (inactive) and 8.42% (inactive) in assay [3] (at 38 µM (top of the series)). In addition, the Potency result in assay [6] and in [15] was “inactive” each time. Further, the call in [10], in [13] and in assay [14] was inactive.
